Test [1] in a line: Human pregnane X receptor (PXR) small molecule agonists, qHTS cell viability counter screen (AID 1346977). Also: nearly all actives have a fitted effect of over 50% in size. Also: potency is read from the fitted curve at half-maximal effect. The essentials:
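HepG2 cells stably carrying the PXR-Luc reporter are cultured with 5% charcoal-stripped FBS and treated with compounds for 24hr. CellTiter-Fluor is added at 23hr and fluorescence is read after 1hr.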

Test [2] in a line: Caspase-3/7 induction in HepG2 cells by small molecules, qHTS assay (AID 1346978). Also: nearly all actives have a fitted effect of over 15% in size. The procedure, abridged: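 Wild-type HepG2 cells (2,000/well) were settled 5 h at 37 C, 5% CO2, then exposed to compounds in DMSO for 17 h. Caspase-3/7 activity was read by luminescence 30 min after adding Caspase-Glo 3/7 reagent at room temperature.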
Test [3] is described as follows: Caspase-3/7 induction in CHO-K1 cells by small molecules, qHTS cell viability counter screen (AID 1346979). Also: nearly all actives have a fitted effect of over 35% in size. Also: potency is read from the fitted curve at half-maximal effect. The procedure, abridged: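 Seeding: 1,500 CHO-K1 cells/well. Rest: 5hr, 37C. Treatment: compounds in DMSO, 16hr. Read: CellTiter-Fluor, 1hr, fluorescence.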
A short description of test [4]: Caspase-3/7 induction in CHO-K1 cells by small molecules, qHTS assay (AID 1346980). Also: nearly all actives have a fitted effect of over 15% in size. The essentials:
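Wild-type cells were seeded at 1,500 per well and settled 5 hr at 37 C, 5% CO2, then exposed to DMSO-dissolved compounds for 17 hr. Caspase-Glo 3/7 reagent was added, and luminescence was read after 30min at room temperature.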

A short description of test [5]: Caspase-3/7 induction in HepG2 cells by small molecules, qHTS cell viability counter screen (AID 1346981). Also: nearly all actives have a fitted effect of over 30% in size. Also: potency is read from the fitted curve at half-maximal effect. As to activity change, negative = cytotoxicity: series mostly up to about 92 µM. The procedure, abridged:
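Wild-type HepG2 cells, 2,000/well, settled 5 hr at 37 C, 5% CO2 before compound addition. Viability read by CellTiter-Fluor fluorescence, reagent added after 16 hr compound exposure, then 1 hr at 37C, in the same wells as the caspase read.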

The target in test [6] is Nuclear receptor subfamily 1 group I member 2 (Homo sapiens) (UniProt O75469). The test is described as follows: Human pregnane X receptor (PXR) small molecule agonists, qHTS assay (AID 1346982). Also: nearly all actives have a fitted effect of over 35% in size. Also: potency is read from the fitted curve at half-maximal effect. The essentials:
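PXR-Luc HepG2 reporter cells (CYP3A4-driven luciferase) in 5% charcoal-stripped FBS medium, plated 5 h before compound addition, then treated 24 h at 37C. Luciferase read by ONE-Glo luminescence after 30 min at room temperature.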

Test [7] deals with Nuclear receptor subfamily 1 group I member 2 (Rattus norvegicus) (UniProt Q9R1A7). The test is described as follows: Rat pregnane X receptor (rPXR) activation by small molecules, qHTS assay (AID 1346983). Also: nearly all actives have a fitted effect of over 20% in size. Also: potency is read from the fitted curve at half-maximal effect. To be noted: rPXR luciferase reporter cells, One-Glo luminescence, 24 h; max activation: active compounds read high. The essentials:
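Cell-based rPXR luciferase reporter assay, 2,000 cells per well, rested 5hr at 37 C before compound addition in DMSO, then 24 hr at 37 C. One-Glo reagent was added and luminescence read after 30 min at room temperature.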

For test [8], the target named is Nuclear receptor subfamily 1 group I member 2 (Homo sapiens) (UniProt O75469). The test is described as follows: CYP3A4 induction through human pregnane X receptor (PXR) by small molecules, qHTS assay (AID 1346984). Also: nearly all actives have a fitted effect of over 40% in size. The essentials:
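DPX-2 HepG2 cells carrying a PXR response element and CYP3A4-promoter luciferase construct, treated with compounds 24 hr at 37C. Then P450-Glo CYP3A4 Luciferin-IPA substrate (3uM final) for 3 hr at 37C, One-Glo added, luminescence read.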

The target in test [9] is Cytochrome P450 2D6 (Homo sapiens) (UniProt P10635). The test is described as follows: Cytochrome P450 Family 2 Subfamily D Member 6 (CYP2D6) small molecule antagonists: luciferase reporter qHTS assay (AID 1671196). Also: nearly all actives have a fitted effect of over 50% in size. Also: potency is read from the fitted curve at half-maximal effect. As to activity change, negative = inhibition: series mostly up to about 120 µM. The essentials: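 Cell-free P450-Glo system: CYP2D6 with proluciferin substrate was pre-incubated with compound for 10 min, then reacted with NADPH regeneration for 1 h at room temperature. Luciferin product was detected after 20 min, and data were reported as relative luminescence units.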
Chain of Cytochrome P450 2D6 (Homo sapiens) (P10635 whole entry, looked up): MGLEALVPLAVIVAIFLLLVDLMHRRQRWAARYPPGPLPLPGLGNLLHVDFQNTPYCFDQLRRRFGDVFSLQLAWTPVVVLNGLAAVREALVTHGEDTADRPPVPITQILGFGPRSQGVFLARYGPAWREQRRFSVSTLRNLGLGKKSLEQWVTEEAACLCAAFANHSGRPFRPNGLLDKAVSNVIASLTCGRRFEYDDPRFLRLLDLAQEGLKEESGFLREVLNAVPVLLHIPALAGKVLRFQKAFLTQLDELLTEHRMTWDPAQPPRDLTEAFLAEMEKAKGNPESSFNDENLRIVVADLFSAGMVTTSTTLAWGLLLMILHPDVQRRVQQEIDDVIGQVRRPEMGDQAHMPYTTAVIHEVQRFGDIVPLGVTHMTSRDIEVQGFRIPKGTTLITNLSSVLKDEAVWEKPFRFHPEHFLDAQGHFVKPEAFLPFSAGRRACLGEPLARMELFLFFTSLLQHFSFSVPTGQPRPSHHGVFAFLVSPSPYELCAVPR

Test [10] has as its target Nuclear receptor subfamily 1 group I member 2 (Homo sapiens) (UniProt O75469). The test is described as follows: Human pregnane X receptor (PXR) activation by small molecules, qHTS assay (AID 1346985). Also: nearly all actives have a fitted effect of over 40% in size. The essentials: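 DPX-2 cells (HepG2 co-transfected with a PXR response element and a CYP3A4-promoter luciferase construct) were seeded at 2,000 per well, rested 5 hr at 37C, then exposed to DMSO-dissolved compounds for 24 hr. Activation was read as luciferase luminescence.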

A number with no mark means an inactive call. Inconclusive results are not listed. Activity calls are given as the source filed them. Calls follow the shape of the dose curve; as a rule, active = well fitted curve in the direction sought with a large enough effect in the repeat runs; inconclusive = weak or mixed curves; inactive = no such curve, though single readings can be large; an effect the other way counts as inactive or inconclusive.
% is scaled to controls: 0 for no effect and ±100 for the full control effect.

Chain of Nuclear receptor subfamily 1 group I member 2 (Homo sapiens) (O75469 whole entry, looked up): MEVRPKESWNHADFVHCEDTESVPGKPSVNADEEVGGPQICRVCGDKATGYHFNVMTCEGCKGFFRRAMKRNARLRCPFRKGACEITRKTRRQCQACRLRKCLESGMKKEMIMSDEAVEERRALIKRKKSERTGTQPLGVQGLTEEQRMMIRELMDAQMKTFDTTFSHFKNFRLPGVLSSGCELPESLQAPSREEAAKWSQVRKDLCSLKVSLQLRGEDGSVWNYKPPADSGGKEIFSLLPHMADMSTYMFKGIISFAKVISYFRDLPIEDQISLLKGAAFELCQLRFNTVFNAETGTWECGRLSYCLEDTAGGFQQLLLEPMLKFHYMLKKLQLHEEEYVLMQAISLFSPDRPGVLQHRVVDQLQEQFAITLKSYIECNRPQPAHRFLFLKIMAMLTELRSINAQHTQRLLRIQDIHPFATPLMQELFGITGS
Chain of Nuclear receptor subfamily 1 group I member 2 (Rattus norvegicus) (Q9R1A7 whole entry, looked up): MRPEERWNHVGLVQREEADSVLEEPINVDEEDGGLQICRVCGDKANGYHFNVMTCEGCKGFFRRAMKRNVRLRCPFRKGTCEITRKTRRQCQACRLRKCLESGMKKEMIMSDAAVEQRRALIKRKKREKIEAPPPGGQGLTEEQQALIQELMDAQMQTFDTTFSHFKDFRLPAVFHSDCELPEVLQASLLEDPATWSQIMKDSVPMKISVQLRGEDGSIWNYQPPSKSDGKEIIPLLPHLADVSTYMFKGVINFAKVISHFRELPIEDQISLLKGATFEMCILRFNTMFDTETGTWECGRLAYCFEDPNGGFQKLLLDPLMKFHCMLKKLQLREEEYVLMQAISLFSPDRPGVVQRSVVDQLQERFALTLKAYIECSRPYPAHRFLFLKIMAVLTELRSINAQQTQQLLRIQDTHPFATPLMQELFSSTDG

Turning to `CCCC(=O)Nc1ccc(O)c(C(C)=O)c1`, the Potency result in [1], in test [2], in test [3], in test [4], in [5] and in test [6] was “inactive” throughout.
In the case of `COC(=O)c1ccc(I)cc1S(=O)(=O)NC(=O)Nc1nc(C)nc(OC)n1`, the Potency entry in test [1], in [2], in test [3], in test [4], in [5] and in test [6] was “inactive” each time.
On to `COc1ccc(-c2nc3ccc(C4=NNC(=O)CC4C)cc3[nH]2)cc1` (configuration not stated), for which the Potency entry in test [1], in test [2], in test [4], in test [5], in test [8] and in test [9] was “inactive” each time. Moreover, the figures for the Potency in [3], in [6] and in test [7] were 23.7 µM (active), 13.3 µM (active) and 22.4 µM (active), respectively.
Consider `C[N+](C)(C)CCOC(=O)CCC(=O)OCC[N+](C)(C)C`, for which the Potency result in test [1], in test [2], in test [3], in test [4], in [5] and in [6] was “inactive” throughout. The Potency entry in [8], in test [10] and in test [9] was “inactive” throughout. The max activation in test [7] is -0.297%.
In the case of `CC(=O)NO`, the Potency result in test [1], in [2], in [3], in test [4], in test [5] and in test [6] was “inactive” in each case. For the same compound, the Potency result in test [8], in test [10] and in test [9] was “inactive” in each case.
As for `C/C=C/C=C/CO`, the Potency entry in test [1], in test [2], in test [3], in test [4], in test [5] and in test [6] was “inactive” in each case.
Regarding `C#CCN(C)CCCOc1ccc(Cl)cc1Cl`, the Potency entry in test [1], in test [2], in [3], in test [4], in test [5] and in test [10] was “inactive” in each case. The Potency in test [6] was 29.8 µM (active); in test [9] it was 1.55 µM (active). Moreover, the max activation in [7] was -1.33%.
In the case of `C=CCOc1ccccc1OCC(O)CNC(C)C` (configuration not stated), the Potency entry in test [1], in test [2], in [3], in test [4], in test [5] and in test [6] was “inactive” in each case. Besides, the Potency entry in test [8] and in test [10] was “inactive” in each case. For the same compound, the Potency in [9] is 9.77 µM (active).
In the case of `NCc1ccccc1Sc1ccccc1CO`, the Potency result in [1], in test [2], in test [3], in test [4], in [5] and in test [6] was “inactive” throughout. For the same compound, the Potency entry in test [8] and in test [10] was “inactive” each time. Besides, the Potency in test [9] is 7.76 µM (active).
In the case of `NCCCN1CCOCC1`, the Potency entry in [1], in test [2], in test [3], in test [4], in test [5] and in test [6] was “inactive” in each case.
Take `O=S(c1cc(Cl)cc(Cl)c1O)c1cc(Cl)cc(Cl)c1O`: the Potency entry in [1], in [2], in [3], in test [4], in test [5] and in test [6] was “inactive” each time. Also, the Potency result in test [8] was “inactive”. The max activation in test [7] is -2.94%.
In the case of `CCOCC(O)COc1ccc(NC(=O)CC[S+](C)C)cc1` (configuration not stated), the Potency entry in [1], in test [2], in test [3], in [4], in [5] and in [6] was “inactive” in each case. Besides, the Potency result in test [8] and in test [10] was “inactive” in each case.
As to `Nc1cccc([N+](=O)[O-])c1`, the Potency result in test [1], in [2], in test [3], in test [4], in test [5] and in [6] was “inactive” in each case.
Consider `COc1ccc2cccc(CCNC(C)=O)c2c1`, for which the Potency result in test [1], in test [2], in test [3], in [4], in test [5] and in test [6] was “inactive” throughout.
For `O=C1C(O)=C(O)C(=O)C(O)=C1O`, the Potency entry in [1], in test [2], in test [3], in test [4], in test [5] and in test [6] was “inactive” each time. The Potency result in [8], in [10] and in test [9] was “inactive” throughout. The max activation in test [7] is -2.91%.
Turning to `CCOC(=O)c1cccnc1`, the Potency entry in test [1], in test [2], in [3], in test [4], in test [5] and in [6] was “inactive” throughout. In addition, the Potency entry in [8], in [10] and in [9] was “inactive” each time. In [7], the max activation was -3.51%.
On to `O=C1CCCCCCCCCCCC(=O)OCCO1`, for which the Potency entry in test [1], in test [2], in [3], in [4], in test [5] and in [6] was “inactive” throughout.
`Cc1[nH]c(C)c(Cl)c(=O)c1Cl`: the activity change, negative = cytotoxicity in [1] is 6.66% [at 19 µM]; in test [3] it was 1.93% [at 19 µM]; in test [5], -0.581% [at 19 µM]. The caspase activation in test [2] was 0.0051% [at 19 µM]. Also, the caspase-3/7 activation in test [4] is -0.964% [at 19 µM]. In addition, the activation in [6] was -7.31% [at 19 µM]. Besides, the max activation in test [7] was -3.17%. Besides, the Potency entry in test [8] and in test [10] was “inactive” each time. Further, the activity change, negative = inhibition in [9] was -9.89% [at 23.6 µM].
On to `OC[C@H]1O[C@@H](OCCc2ccc(O)cc2)[C@H](O)[C@@H](O)[C@@H]1O`, for which the Potency entry in test [1], in test [2], in test [3], in [4], in test [5] and in test [6] was “inactive” throughout.
Consider `NCC(=O)CCC(=O)O`, for which the Potency result in test [1], in [2], in [3], in test [4], in [5] and in test [6] was “inactive” each time. Also, the Potency result in test [8], in test [10] and in [9] was “inactive” throughout. Also, the max activation in [7] was -1.79%.
In the case of `CCN(CC)c1ccc2c(-c3ccccc3C(=O)O)c3ccc(=[N+](CC)CC)cc-3oc2c1`, the Potency is 4.86 µM (active) in [1], 2.17 µM (active) in test [3], 5.45 µM (active) in test [5] and 24.3 µM (active) in [6]. Besides, the Potency result in test [2] and in test [4] was “inactive” in each case.
Consider `COc1ccc(C(=O)N2CCN(CC(=O)N3CCOCC3)CC2)cc1`, for which the Potency entry in [1], in [2], in test [3], in test [4], in test [5] and in test [6] was “inactive” throughout. Besides, the Potency result in test [8], in test [10] and in test [9] was “inactive” in each case. Besides, the max activation in [7] is -1.44%.
As to `CCC(C)(C)CC`, the Potency result in [1], in test [2], in test [3], in [4], in [5] and in test [6] was “inactive” in each case.
For `CCCCCCc1ccc(-c2ccc(C#N)cc2)cc1`, the Potency entry in test [1], in test [2], in test [3], in test [4], in test [5] and in test [6] was “inactive” each time.

These data come from PubChem BioAssay (Tox21).
